Measured values: the OligoGym collection
Also: reference of the scale not given here.

The sequences below were run against KRTAP5-8 (assay: pooled miR-30 sensor sort-seq; sequence = guide strand). Details: shRNA.
For CTGCAGGGCTTACAACAGCTGG, the sensor-assay potency score (higher = more potent) was -2.04. In the case of AGCAGCTAGAGCCACATCCCCC, the sensor-assay potency score (higher = more potent) is reported as -1.72. In the case of ATGGGCACACAGCAGCTAGAGC, the sensor-assay potency score (higher = more potent) is reported as -1.84.

Each sequence was assayed against KRTAP5-9 in the same assay as above. Details: shRNA.
Work on TGAAGAGCAACAGCAGGGCTTG yielded a sensor-assay potency score (higher = more potent) of -0.909. TTGCAGCAGTAGACGGGTGCAC showed a sensor-assay potency score (higher = more potent) of -0.372. TCACAGCCTCCACAGCTGGAGC gave a sensor-assay potency score (higher = more potent) of -1.62. In the case of AGCTAGAGCAGGAACAGGCTGG, the sensor-assay potency score (higher = more potent) is reported as -1.04. With TGAGGATGAGCAGCAGGGCTTG the sensor-assay potency score (higher = more potent) was -1.74. For AGTCACAGCCTCCACAGCTGGA, the sensor-assay potency score (higher = more potent) was -1.85. Work on TGGAACACAGCAGCACACGGGC yielded a sensor-assay potency score (higher = more potent) of -1.32. TAGGGCTTGCAGCAGCTGCACT showed a sensor-assay potency score (higher = more potent) of -1.29. Sequence CACACAGGGACACAGCATCTGG has a sensor-assay potency score (higher = more potent) of -1.57. Sequence TAGACGGGTGCACAGCAGCTGG has a sensor-assay potency score (higher = more potent) of -1.34. With TAGAGCAGGAACAGGCTGGAAC the sensor-assay potency score (higher = more potent) was -1.08. With TTGCCACAGCTAGAGCAGGAAC the sensor-assay potency score (higher = more potent) was -1.67.

The sequences below were run against KRTAP6-3 in the same assay as above. Details: shRNA.
In the case of TCTGTAGCCACAGCCACAGAAG, the sensor-assay potency score (higher = more potent) is reported as -1.55. Sequence ATTGTAGTTTCTGTAGTAGCTG has a sensor-assay potency score (higher = more potent) of -0.231. In the case of ATAGCCATGGCCACCATTGTAG, the sensor-assay potency score (higher = more potent) is reported as -1.31. For TAGTTTCTGTAGTAGCTGCCAC, the sensor-assay potency score (higher = more potent) was -0.443. Sequence TGTAGTTTCTGTAGTAGCTGCC has a sensor-assay potency score (higher = more potent) of 0.749. With TTTCTGTAGTAGCTGCCACACA the sensor-assay potency score (higher = more potent) was -1.22. ACAGCCATAGCCACAGTCCAGG gave a sensor-assay potency score (higher = more potent) of -1.73. TAGTAGCTGCCACACATGGTGT was tested, and the sensor-assay potency score (higher = more potent) was -1.17. For TCTGTAGTAGCTGCCACACATG, the sensor-assay potency score (higher = more potent) was -1.43. TTCTGTAGTAGCTGCCACACAT gave a sensor-assay potency score (higher = more potent) of -0.0154. For TTGTAGTTTCTGTAGTAGCTGC, the sensor-assay potency score (higher = more potent) was -0.198. TAGCCACAGCCACAGAAGGAGC gave a sensor-assay potency score (higher = more potent) of -1.94.

These sequences were tested against KRTAP8-1 in the same assay as above. Details: shRNA.
Work on TTGGAAAGCAGTGTCTCTGAGG yielded a sensor-assay potency score (higher = more potent) of -0.482. TGTAGCCATAGCCGAAGCCATA gave a sensor-assay potency score (higher = more potent) of -1.87. Work on ATCCTGGGAAGACAGCCCCGGG yielded a sensor-assay potency score (higher = more potent) of -1.89. TGCCCCAGTAGCATCCTGGGAA was tested, and the sensor-assay potency score (higher = more potent) was -0.828. Work on TAGCCGAAAGCCCCACAGCCGT yielded a sensor-assay potency score (higher = more potent) of -1.72. TTGTAGCCATAGCCGAAGCCAT gave a sensor-assay potency score (higher = more potent) of -1.41. TATATCCCAGCGGGTAGCCATA gave a sensor-assay potency score (higher = more potent) of -1.94. ACAGCCAACGCTATATCCCAGC was tested, and the sensor-assay potency score (higher = more potent) was -1.47. With TGCTGCCATAGCCACAGCCAAC the sensor-assay potency score (higher = more potent) was -2.12. Work on AGCCGTTGTAGCCATAGCCGAA yielded a sensor-assay potency score (higher = more potent) of -1.46. With TAGCATCCTGGGAAGACAGCCC the sensor-assay potency score (higher = more potent) was -0.588. In the case of TAGGTGCTGCCATAGCCACAGC, the sensor-assay potency score (higher = more potent) is reported as -1.53.
